Data published in PubChem BioAssay (NCATS).
Records with an inconclusive call do not appear. Calls of active or inactive are those of the source. Calls follow the shape of the dose curve; as a rule, active = well fitted inhibition curve with a large enough effect; inconclusive = small, poorly fitted or top-dose-only effect; inactive = flat fitted curve, though single readings scatter.

How the values were obtained:
[1] = qHTS profiling for inhibitors of Plasmodium falciparum proliferation (AID 504749); also: nearly all actives have a fitted effect of over 60% in size;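 as to activity, negative = inhibition: 0% = DMSO vehicle and full inhibition = artemisinin control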; conditions: P. falciparum in erythrocytes, SYBR Green DNA, 72 h
How it was run: (§1)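 Quantitative HTS: compounds pinned into medium, infected erythrocytes added (0.3% parasitemia, 2.5% hematocrit), 72 h culture at 37 C under 5% CO2. Saponin/Triton lysis with SYBR Green I, overnight RT, then fluorescence read.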

[2] = tested on: 3D7; assay: as above; conditions: P. falciparum in erythrocytes, SYBR Green DNA, 72 h; series mostly up to 28.7 µM
How it was run: as §1

[3] = tested on: 7G8; assay: as above; conditions: P. falciparum in erythrocytes, SYBR Green DNA, 72 h; series mostly up to 28.7 µM
How it was run: as §1

[4] = tested on: AA1029; assay: as above; conditions: P. falciparum in erythrocytes, SYBR Green DNA, 72 h; series mostly up to 28.7 µM
How it was run: as §1

[5] = tested on: AS120; assay: as above; conditions: P. falciparum in erythrocytes, SYBR Green DNA, 72 h; series mostly up to 28.7 µM
How it was run: as §1

[6] = tested on: ATS189; assay: as above; conditions: P. falciparum in erythrocytes, SYBR Green DNA, 72 h; series mostly up to 28.7 µM
How it was run: as §1

[7] = tested on: ATS95; assay: as above; conditions: P. falciparum in erythrocytes, SYBR Green DNA, 72 h; series mostly up to 28.7 µM
How it was run: as §1

[8] = tested on: C2A; assay: as above; conditions: P. falciparum in erythrocytes, SYBR Green DNA, 72 h; series mostly up to 28.7 µM
How it was run: as §1

[9] = tested on: CP185; assay: as above; conditions: P. falciparum in erythrocytes, SYBR Green DNA, 72 h; series mostly up to 28.7 µM
How it was run: as §1

[10] = tested on: CP191; assay: as above; conditions: P. falciparum in erythrocytes, SYBR Green DNA, 72 h; series mostly up to 28.7 µM
How it was run: as §1

[11] = tested on: CP192; assay: as above; conditions: P. falciparum in erythrocytes, SYBR Green DNA, 72 h; series mostly up to 28.7 µM
How it was run: as §1

[12] = tested on: CP194; assay: as above; conditions: P. falciparum in erythrocytes, SYBR Green DNA, 72 h; series mostly up to 28.7 µM
How it was run: as §1

[13] = tested on: CP201; assay: as above; conditions: P. falciparum in erythrocytes, SYBR Green DNA, 72 h; series mostly up to 28.7 µM
How it was run: as §1

[14] = tested on: CP203; assay: as above; conditions: P. falciparum in erythrocytes, SYBR Green DNA, 72 h; series mostly up to 28.7 µM
How it was run: as §1

[15] = tested on: CP211; assay: as above; conditions: P. falciparum in erythrocytes, SYBR Green DNA, 72 h; series mostly up to 28.7 µM
How it was run: as §1

[16] = tested on: CP215; assay: as above; conditions: P. falciparum in erythrocytes, SYBR Green DNA, 72 h; series mostly up to 28.7 µM
How it was run: as §1

[17] = tested on: CP217; assay: as above; conditions: P. falciparum in erythrocytes, SYBR Green DNA, 72 h; series mostly up to 28.7 µM
How it was run: as §1

[18] = at 28.7 µM (top of the series), parasite line A
[19] = at 28.7 µM (top of the series), parasite line B
Potency is read from the fitted curve at half-maximal effect.

CCCCCCCCCCCCCC[N+](C)(C)Cc1ccccc1
active: Potency ([1]; parasite line A) 4.47 µM | Potency ([1]; parasite line B) 7.94 µM | Potency [2] 3.55 µM | Potency [3] 2.24 µM | Potency [4] 6.31 µM | Potency [5] 7.08 µM | Potency [6] 7.08 µM | Potency [7] 7.08 µM | Potency [8] 3.98 µM | Potency [9] 6.31 µM | Potency [10] 2.51 µM | Potency [11] 6.75 µM | Potency [12] 6.75 µM | Potency [13] 7.57 µM | Potency [14] 6.01 µM | Potency [15] 4.26 µM | Potency [16] 5.36 µM | Potency [17] 5.62 µM

CCCCCCCCCCCCSCCOCCO
inactive: activity, negative = inhibition [1, 18] 9.57% | activity, negative = inhibition [1, 19] 14.6% | Potency [2] | Potency [3] | Potency [4] | Potency [5] | Potency [6] | Potency [7] | Potency [8] | Potency [9] | Potency [10] | Potency [11] | Potency [12] | Potency [13] | Potency [14] | Potency [15] | Potency [16] | Potency [17]

FC(F)(F)C(F)(F)C(F)(F)C(F)(F)C(F)(F)C(F)(F)C(F)(F)C(F)(F)Br
inactive: activity, negative = inhibition [1, 18] 2.77% | activity, negative = inhibition [1, 19] -1.15% | Potency [2] | Potency [3] | Potency [4] | Potency [5] | Potency [6] | Potency [7] | Potency [8] | Potency [9] | Potency [10] | Potency [11] | Potency [12] | Potency [13] | Potency [14] | Potency [15] | Potency [16] | Potency [17]

Nc1ccc(S(=O)(=O)NCc2ccccc2)cc1
inactive: activity, negative = inhibition [1, 18] 4.25% | activity, negative = inhibition [1, 19] 6.29% | Potency [2] | Potency [3] | Potency [4] | Potency [5] | Potency [6] | Potency [7] | Potency [8] | Potency [9] | Potency [10] | Potency [11] | Potency [12] | Potency [13] | Potency [14] | Potency [15] | Potency [16] | Potency [17]

NCc1ccccc1Sc1ccccc1CO
active: Potency [3] 11.2 µM
inactive: activity, negative = inhibition [1, 18] 10.7% | activity, negative = inhibition [1, 19] -5.68% | Potency [2] | Potency [6] | Potency [8] | Potency [9] | Potency [10] | Potency [11] | Potency [13] | Potency [15] | Potency [16] | Potency [17]

CCc1oc2ccccc2c1C(=O)c1cc(Br)c(O)c(Br)c1
inactive: activity, negative = inhibition [1, 18] -3.41% | activity, negative = inhibition [1, 19] -11.9% | Potency [2] | Potency [3] | Potency [4] | Potency [5] | Potency [6] | Potency [7] | Potency [8] | Potency [9] | Potency [10] | Potency [11] | Potency [12] | Potency [13] | Potency [14] | Potency [15] | Potency [17]

O=C1C(=O)c2ccccc2C(O)=C1C1CCC(c2ccc(Cl)cc2)CC1 (centres undefined)
active: Potency ([1]; parasite line A) 0.0014 µM | Potency ([1]; parasite line B) 0.0032 µM | Potency [2] 0.0032 µM | Potency [3] 0.0011 µM | Potency [4] 0.0032 µM | Potency [5] 0.004 µM | Potency [6] 0.0028 µM | Potency [7] 0.004 µM | Potency [8] 0.0079 µM | Potency [9] 0.0035 µM | Potency [10] 0.0028 µM | Potency [11] 0.0051 µM | Potency [12] 0.0057 µM | Potency [13] 0.0064 µM | Potency [14] 0.0064 µM | Potency [15] 0.0057 µM | Potency [17] 0.0014 µM

Nc1ccc(S(=O)(=O)Nc2cnc3ccccc3n2)cc1
inactive: activity, negative = inhibition [1, 18] -3.4% | activity, negative = inhibition [1, 19] -11.6% | Potency [2] | Potency [3] | Potency [4] | Potency [5] | Potency [6] | Potency [7] | Potency [8] | Potency [9] | Potency [10] | Potency [11] | Potency [12] | Potency [13] | Potency [14] | Potency [15] | Potency [17]

CCCc1ncc(C[n+]2ccccc2C)c(N)n1
inactive: activity, negative = inhibition ([1]; at 12.8 µM (top of the series), parasite line A) 11.9% | activity, negative = inhibition ([1]; at 12.8 µM (top of the series), parasite line B) 12% | Potency [2] | Potency [3] | Potency [4] | Potency [5] | Potency [6] | Potency [7] | Potency [8] | Potency [9] | Potency [10] | Potency [11] | Potency [12] | Potency [13] | Potency [14] | Potency [15] | Potency [17]

COc1cc(O)c(C(=O)c2ccccc2)cc1S(=O)(=O)O
active: Potency [3] 11.2 µM
inactive: activity, negative = inhibition [1, 18] -0.769% | activity, negative = inhibition [1, 19] 4.93% | Potency [2] | Potency [4] | Potency [5] | Potency [7] | Potency [8] | Potency [9] | Potency [11] | Potency [12] | Potency [13] | Potency [14] | Potency [15] | Potency [16] | Potency [17]
